Here are results for eight compounds from PubChem BioAssay (NCI).

Compounds without any hit were thinned out: in the full panel of roughly 83,000, 20% have a hit.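 96-well plates, one dose, 48 hours. Percent growth reported; active if below 10.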 A number with no mark means an inactive call. The source made the active and inactive calls.

Test systems include NCI-H23 lung; NCI-H226 lung; NCI-H322M lung; HOP-62 NSCLC; NCI-H460 lung; HOP-92 NSCLC; NCI-H522 lung; A549/ATCC NSCLC; 786-0 renal; COLO 205 colon; DU-145 prostate; K-562 leukemia; MALME-3M melanoma; MDA-MB-231 breast; SF-268 CNS; SF-295 CNS; SF-539 CNS; UACC-257 melanoma; M14 melanoma.
What all share (assay): NCI-60 one-dose screen, 48 h (100 = growth as untreated, 0 = no growth, -100 = all killed)
Common to all, as to conditions: 10 µM unless noted

Regarding `Cc1ccc2nc3c(cc2c1)CSc1nnc(-c2ccc[nH]c2=S)n1N3`, the growth with NCI-H23 lung was 98.6%; in the assay on NCI-H226 lung it was 91.5%; with NCI-H322M lung it was 99.9%; in the assay with HOP-62 NSCLC, 95.8%; in the assay on NCI-H460 lung, 99.2%; in the assay on HOP-92 NSCLC it was 102%. Also, the growth in the assay on NCI-H522 lung is 83.7%; in the assay on A549/ATCC NSCLC, 99.7%; in the assay on 786-0 renal it was 98.7%; in the assay with COLO 205 colon, 110%; in the assay on DU-145 prostate it was 113%; in the assay on K-562 leukemia, 93%. For the same compound, the growth in the assay with MALME-3M melanoma was 97.7%; with MDA-MB-231 breast it was 93.4%; in the assay with SF-268 CNS, 89.5%; with SF-295 CNS, 108%; with SF-539 CNS, 97.3%; with UACC-257 melanoma, 103%. In addition, the growth in the assay on M14 melanoma was 93%.

With `COc1ccc(-c2nc(SCC(C)C)nc(N/N=C(/C)c3ccc(OC)c(OC)c3)c2C#N)cc1`, the growth is 89.7% in the assay with NCI-H23 lung; 94.1% in the assay on NCI-H226 lung; 79.7% with NCI-H322M lung; 86.9% in the assay on HOP-62 NSCLC; 65.9% in the assay with NCI-H460 lung; 38.4% with HOP-92 NSCLC. The growth in the assay on NCI-H522 lung is 80.8%; in the assay on A549/ATCC NSCLC, 99.8%; in the assay with 786-0 renal, 96.9%; with COLO 205 colon, 110%; in the assay on DU-145 prostate it was 87.7%; in the assay on K-562 leukemia, 69.5%. Also, the growth in the assay with MALME-3M melanoma was 88.9%; in the assay with MDA-MB-231 breast, 74.5%; in the assay with SF-268 CNS, 79.1%; in the assay on SF-295 CNS, 92.8%; with SF-539 CNS, 80.9%; in the assay with UACC-257 melanoma, 105%. For the same compound, in the assay with M14 melanoma, the growth is 94%.

On to `COc1ccc(C(=O)c2cc3c(N)c(C(=O)Nc4cccc5ccccc45)sc3nc2C)cc1`, for which the growth in the assay with NCI-H23 lung was 30.7%; with NCI-H226 lung, 47.4%; in the assay with NCI-H322M lung, 51.4%; in the assay with HOP-62 NSCLC, 30.2%; in the assay with NCI-H460 lung, 3.06% (active); in the assay with HOP-92 NSCLC it was 44.5%. Moreover, the growth in the assay with NCI-H522 lung is -28.8% (active); with A549/ATCC NSCLC, 17.6%; in the assay with 786-0 renal, 31.6%; in the assay on COLO 205 colon, -37.7% (active); in the assay on DU-145 prostate, 9.48% (active); with K-562 leukemia it was 7.36% (active). Also, the growth was 55% in the assay on MALME-3M melanoma; 15.7% with MDA-MB-231 breast; 29.1% in the assay on SF-268 CNS; 19.7% with SF-295 CNS; -9.85% (active) in the assay with SF-539 CNS; 55.8% in the assay on UACC-257 melanoma. Moreover, in the assay with M14 melanoma, the growth is 11.6%.

As for `CN(C)C(=O)OCc1nc2c(N3CCOCC3)nc(-c3ccccc3)nc2n1C`, the growth in the assay on NCI-H23 lung was -67.3% (active); in the assay on NCI-H226 lung, -66.1% (active); in the assay with NCI-H322M lung, 53.4%; with HOP-62 NSCLC, -46.9% (active); in the assay with NCI-H460 lung it was -71.8% (active); in the assay on HOP-92 NSCLC, -68.4% (active). Besides, the growth in the assay with NCI-H522 lung was -46.8% (active); in the assay with A549/ATCC NSCLC it was -29.6% (active); in the assay on 786-0 renal, -71.3% (active); in the assay with COLO 205 colon it was -70.5% (active); in the assay on DU-145 prostate it was -74.4% (active); in the assay on K-562 leukemia, 5.32% (active). For the same compound, the growth is -92.8% (active) in the assay with MALME-3M melanoma; -86.5% (active) with MDA-MB-231 breast; -59.9% (active) in the assay with SF-268 CNS; 29.9% in the assay on SF-295 CNS; -98.3% (active) in the assay with SF-539 CNS; -65.4% (active) in the assay with UACC-257 melanoma. Besides, the growth in the assay on M14 melanoma was -54.5% (active).

Consider `O=S(=O)(NCCCNc1nccc(-c2c(-c3ccccc3)nc3occn23)n1)c1ccc(Cl)cc1`, for which the growth in the assay on NCI-H23 lung was 94.2%; with NCI-H226 lung, 75.3%; in the assay with NCI-H322M lung, 99.9%; in the assay on HOP-62 NSCLC, 95.1%; in the assay on NCI-H460 lung it was 85%; in the assay on HOP-92 NSCLC, 93.8%. Also, the growth was 77.9% in the assay with NCI-H522 lung; 65.8% with A549/ATCC NSCLC; 82.5% with 786-0 renal; 69.1% in the assay with COLO 205 colon; 85.5% in the assay on DU-145 prostate; 50.6% in the assay with K-562 leukemia. In addition, the growth in the assay on MALME-3M melanoma was 91.8%; in the assay on MDA-MB-231 breast, 93.3%; in the assay on SF-268 CNS, 80%; in the assay on SF-295 CNS, 93.3%; in the assay with SF-539 CNS, 110%; with UACC-257 melanoma, 105%. Besides, in the assay on M14 melanoma, the growth is 71%.

Turning to `COc1cc(/C=N/NC(=O)c2ccccc2Nc2cccc(C(F)(F)F)c2)ccc1O`, the growth in the assay on NCI-H23 lung was 91.5%; in the assay on NCI-H226 lung it was 88.3%; with NCI-H322M lung, 103%; with HOP-62 NSCLC it was 93.4%; with NCI-H460 lung, 100%; in the assay with HOP-92 NSCLC it was 67.6%. For the same compound, the growth is 81.9% with NCI-H522 lung; 100% in the assay on A549/ATCC NSCLC; 75.7% in the assay on 786-0 renal; 106% in the assay with COLO 205 colon; 89.7% in the assay on DU-145 prostate; 77.9% in the assay with K-562 leukemia. The growth in the assay on MALME-3M melanoma was 106%; with MDA-MB-231 breast it was 71.6%; with SF-268 CNS, 81.5%; in the assay with SF-295 CNS, 93.5%; in the assay with SF-539 CNS, 105%; with UACC-257 melanoma, 23.8%. Moreover, the growth with M14 melanoma is 73.9%.

As to `O=C1NC(=S)NC(=O)C1=Cc1cccc(C=C2C(=O)NC(=S)NC2=O)c1`, the growth is 102% with NCI-H23 lung; 98.8% with NCI-H226 lung; 110% in the assay on NCI-H322M lung; 104% with HOP-62 NSCLC; 104% with NCI-H460 lung; 116% in the assay on HOP-92 NSCLC. Besides, the growth in the assay on NCI-H522 lung is 93.1%; with A549/ATCC NSCLC, 108%; in the assay on 786-0 renal it was 12.2%; in the assay on COLO 205 colon it was 113%; with DU-145 prostate it was 110%; in the assay with K-562 leukemia it was 102%. The growth in the assay with MALME-3M melanoma was 109%; in the assay on MDA-MB-231 breast it was 108%; in the assay on SF-268 CNS, 103%; with SF-295 CNS it was 108%; in the assay with SF-539 CNS, 99.9%; with UACC-257 melanoma, 102%. Also, the growth in the assay on M14 melanoma was -58.6% (active).

Regarding `COc1cc(OC)cc(C2C3=C(COC3=O)Nc3cc(OC)ccc32)c1` (configuration not stated), the growth was 12.1% in the assay on NCI-H23 lung; -3.11% (active) with NCI-H226 lung; 50.5% in the assay on NCI-H322M lung; 22% in the assay on HOP-62 NSCLC; 4.2% (active) with NCI-H460 lung; 52.6% in the assay with HOP-92 NSCLC. The growth in the assay with NCI-H522 lung was -40.5% (active); in the assay with A549/ATCC NSCLC, 16.6%; in the assay with 786-0 renal, 11%; in the assay with COLO 205 colon, -74.1% (active); in the assay with DU-145 prostate it was -30.2% (active); in the assay with K-562 leukemia it was 11.9%. The growth was 71.6% in the assay on MALME-3M melanoma; -7.98% (active) in the assay with MDA-MB-231 breast; 18.1% with SF-268 CNS; 10.9% with SF-295 CNS; 1.4% (active) with SF-539 CNS; 45.5% with UACC-257 melanoma. In addition, the growth with M14 melanoma is 3.85% (active).
